# Assay outcomes as filed in PubChem.
# VLA-4 inh: inhibition in a human VLA-4 binding assay; AID 2557; VLA-4 expressing cells, ligand binding flow cytometry; 0.2% of 330,000 active; P13612; inhibition, % (about 7 µM as worked out from the volumes in the protocol); in the data active means inhibition above about 50%
# ALR inh: human ALR oxidase inhibition via reduced H2O2 | purified ALR, DTT oxidation, H2O2 HRP-luminol luminescence | inhibition, % (concentration not given with the values) | 3.8% of 290,000 active;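 active means mean replicate inhibition above about 79%, with every replicate also reaching it, limit read from the data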
# Mot1-301 SUMO: SUMOylation pathway inhibition by Mot1-301 growth rescue; S. cerevisiae Mot1-301 growth rescue, ATP luminescence, 38.5C; percent above DMSO median, 100 means doubled; growth rescue, % at 18.8 µM; 1% of 320,000 active;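 active means every valid replicate shows activation above 250% relative to neutral control wells; inactive means the rest, any valid replicate at or below 250%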;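 further: OY570 slx delta 5 strain wells were the positive control but not used for scaling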
# Bfl-1 A1 inh: inhibitors of the anti-apoptotic protein A1, read as caspase activation; 0.066% of 330,000 active; MEF A1-2A-BIM cells, Caspase-Glo 3/7 luminescence, 3 h; percent of clofoctol response, vehicle zero; caspase activation, % (concentration not given with the values);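 active means over half of replicate activation scores above 10%, or exactly half above 10 with the replicate mean above 10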
# AHR act: activates the human aryl hydrocarbon receptor; P35869; activation, % at 5 µM; AHR-responsive luciferase reporter cells, luminescence; 2.5% of 320,000 active; in the data active means activation above about 47%;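 further: 0% = vehicle wells and 100% = reference agonist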
# Target sequence (P35869 whole entry, looked up): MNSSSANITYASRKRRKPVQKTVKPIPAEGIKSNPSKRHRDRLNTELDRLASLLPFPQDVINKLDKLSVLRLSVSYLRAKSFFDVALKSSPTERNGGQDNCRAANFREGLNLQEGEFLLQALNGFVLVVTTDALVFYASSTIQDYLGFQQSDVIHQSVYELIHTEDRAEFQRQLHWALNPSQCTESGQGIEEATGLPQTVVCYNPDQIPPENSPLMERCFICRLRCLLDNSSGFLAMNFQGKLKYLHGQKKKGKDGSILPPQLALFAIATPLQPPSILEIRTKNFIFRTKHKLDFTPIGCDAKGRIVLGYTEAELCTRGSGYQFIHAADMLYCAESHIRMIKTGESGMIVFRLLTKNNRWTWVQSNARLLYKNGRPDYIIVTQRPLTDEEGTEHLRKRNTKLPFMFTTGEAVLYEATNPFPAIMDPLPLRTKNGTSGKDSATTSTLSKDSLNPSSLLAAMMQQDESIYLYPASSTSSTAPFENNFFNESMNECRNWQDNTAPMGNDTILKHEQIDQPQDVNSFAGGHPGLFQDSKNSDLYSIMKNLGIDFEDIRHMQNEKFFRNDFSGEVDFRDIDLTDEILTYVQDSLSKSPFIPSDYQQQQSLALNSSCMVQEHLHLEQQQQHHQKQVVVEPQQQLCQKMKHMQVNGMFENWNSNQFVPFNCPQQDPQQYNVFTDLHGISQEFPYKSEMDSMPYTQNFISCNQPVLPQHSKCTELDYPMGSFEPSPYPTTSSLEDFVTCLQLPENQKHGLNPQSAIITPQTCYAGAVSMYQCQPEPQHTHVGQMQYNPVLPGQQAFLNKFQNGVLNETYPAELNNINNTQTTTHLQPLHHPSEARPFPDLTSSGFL
# Efflux pump mplx: inhibitors of Candida antifungal efflux pumps expressed in yeast. S. cerevisiae Candida pump triplex, Nile Red efflux. inhibition, % at 10 µM. 0.44% of 330,000 active. AID 485275;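 active means plate passing quality check with inhibition over a set limit, or well fluorescence over plate mean plus 4 SD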;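 further: Nile Red retained in pooled yeast measured as flow cytometry median fluorescence; 0% = buffer negative control and 100% = Enniatin B positive control; higher means more Nile Red kept so more efflux inhibition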
# * hit, by the source's call; nt = no result shown. Most compounds without a hit are left out; they make up all but 7.2% or so of the library.
SMILES,VLA-4 inh,ALR inh,Mot1-301 SUMO,Bfl-1 A1 inh,AHR act,Efflux pump mplx
O=C(Nc1ccccc1N1CCOCC1)c1ccc(Cl)c(S(=O)(=O)N2CCCC2)c1,-3,-3,-4,0,0,0
COc1cc(C)nc(Oc2ccc(/C=N/O)cc2)n1,13,98*,-4,0,1,0
CCN(CC)c1ccc(N)cc1,-177,97*,23,-1,20,0
COc1ccc(C2=NC(c3ccccc3)CO2)cc1 (centres undefined),20,1,-8,-5,5,0
CC1CC(C)(C)CC2(C1)NC(=O)N(CC(=O)OCc1ccc(Br)cc1)C2=O (centres undefined),19,-5,-9,0,-1,0
Cc1ccc(N=Nc2c(N)nn(-c3ccccc3)c2N)cc1,nt,nt,22,-1,-6,0
COc1ccc(-c2nc(CSCC(=O)NC3CCCC3)c(C)o2)cc1OC,2,99*,7,0,5,0
O=S(=O)(Nc1cccc(S(=O)(=O)N2CCCC2)c1)c1ccccc1F,-17,-6,5,0,0,0
COC(=O)c1cc(=O)n(-c2ccccc2)c(=Nc2ccccc2)s1,9,4,-20,-1,4,0
CC(C)(C)C(=O)c1sc(Nc2ccccc2)nc1N,9,97*,287,-1,4,0
Cc1ccc(CCNC(=O)CC2Oc3ccc(C)cc3NC2=O)cc1 (centres undefined),1,18,2,1,-1,0
COc1ccc(C(=O)/C=C2/C(=O)Nc3ccccc32)cc1,-148,30,-10,2,nt,0
COc1ccc(O)c(C(=O)c2cnc3c(c2)c(=O)[nH]c(=O)n3C)c1,-13,9,3,1,11,0
O=c1[nH]cnc2ncc(-c3ccc(O)cc3)nc12,1,100*,3,0,4,0
CCOC(=O)/C(=N\Nc1ccccc1Cl)N(C)C1CCCCC1,0,99*,25,-1,1,0
Cc1ccc(S(=O)(=O)Nc2ccnc(-c3cccnc3)n2)cc1,-28,-3,-14,0,-3,0
CN(C)C(CNC(=O)c1cccc(S(=O)(=O)NCc2ccccc2)c1)c1ccco1 (centres undefined),4,1,0,0,1,0
COc1ccc(C(=O)CSc2nccn2C)cc1,-2,99*,5,-3,19,-1
COc1cccc(/C=C2/SC(=O)N(CC(=O)N3CCc4ccccc4C3)C2=O)c1OCC(=O)O,-19,98*,-8,1,2,0
CN(C)CCOC(=O)/C(=C/c1cn(C)c2ccccc12)NC(=O)c1ccccc1,-6,43,-3,0,63*,0
Cc1cccnc1NC(=O)c1c(O)c2ccccc2n(C)c1=O,14,nt,39,0,54*,0
CSc1nccn1CC(=O)Nc1ccc(F)cc1,10,98*,-14,-1,14,0
COc1cc(Cn2cnnn2)ccc1O,20,81*,nt,0,1,0
COc1ccc(-c2csc(NC(=O)CSc3n[nH]c(N)n3)n2)cc1,3,19,11,0,49*,0
COc1cc2oc(=O)c3c(c2cc1OCC(=O)c1c(C)n(C)c2ccccc12)CCCC3,-10,-8,-4,0,-1,1
SMILES,VLA-4 inh,ALR inh,Mot1-301 SUMO,Bfl-1 A1 inh,AHR act,Efflux pump mplx
CC(=O)Oc1ccc2nc(-c3ccc(Br)o3)oc(=O)c2c1,21,80*,-18,-5,0,0
NC(=O)c1c[nH]c2ccccc12,18,-15,-7,-1,6,0
CN1CCC(N(C)C(=O)c2ccc(Cl)c(S(=O)(=O)N3CCc4ccccc43)c2)CC1,6,-6,10,1,0,0
Nc1ccccc1SSc1ccccc1N,-1,nt,8,0,19,0
Cc1ccc(S(=O)(=O)/N=C2/C=C(Sc3ncn[nH]3)C(=O)c3ccccc32)cc1,12,-28,-33,-3,57*,0
O=C(Nc1ccccc1O)c1cc(S(=O)(=O)N2CCOCC2)c(Cl)cc1Cl,-12,90*,-22,0,22,0
CN(C(=O)c1ccc(NC(=O)C2CCCN(C(=O)OC(C)(C)C)C2)cc1)C1CCCCC1 (centres undefined),6,-10,1,3,2,0
C/C(=N\NC(=O)CNC(=O)c1ccccc1F)c1ccco1,10,-5,-10,0,-2,0
O=C1NC(c2ccc(Br)cc2)Nc2sc3c(c21)CCC3 (centres undefined),-337,16,-3,1,77*,0
CCC(C)(C)n1nnnc1C(c1ccncc1)N1CCC(Cc2ccccc2)CC1 (centres undefined),3,nt,30,0,-1,0
CC(C)(C)NC(=O)CCN(/N=C/c1ccccc1)C1=NS(=O)(=O)c2ccccc21,8,-17,-7,0,1,0
CCC(=O)NNc1ncnc2ccccc12,10,20,7,1,16,0
CCN(CC)c1ccc(CNC23CN4CN(CN(C4)C2)C3)cc1,28,98*,nt,1,1,0
CC(C)n1c(/C=C/c2ccccc2)nc2ccccc21,0,-1,472,-1,57*,-3
CCN(CC)C(=O)c1[nH]cnc1C(=O)Nc1cccc(Cl)c1,21,-1,23,0,67*,0
CSc1nc(NCCOCCO)c2sc3nc(-c4ccco4)c4c(c3c2n1)CCC4,10,97*,7,-1,20,0
C=CCC1(CC=C)CCCN1C(=O)CC1C(=O)NCCN1Cc1ccc(OC)c(OC)c1 (centres undefined),-5,-2,-9,0,-1,0
Cc1cc(NS(=O)(=O)c2ccc(NC(=O)CCSc3ccc(F)cc3)cc2)nc(C)n1,4,nt,-8,0,1,0
COc1cc(/C=N/n2cnnc2)ccc1OC(=O)c1ccncc1,8,98*,12,0,1,0
COc1cccc(-c2cccc(NC(=O)C3CCN(CC4CCOC4)CC3)c2)c1 (centres undefined),8,-7,208,1,5,0
CC1(NC(=O)Cn2cc(C(F)(F)F)ccc2=O)CCS(=O)(=O)C1 (centres undefined),10,-2,-11,0,1,0
CC(=O)Nc1ccc(OCC(O)CN2CCN(c3ccc(C)c(Cl)c3)CC2)cc1 (centres undefined),2,98*,21,0,-1,0
N#Cc1c(Cl)c(Cl)c2nnc(-c3ccc(Br)cc3)n2c1Cl,-23,37,-17,-1,55*,0
